In PubChem BioAssay (NCI):
Compounds without any hit were thinned out: in the full panel of roughly 83,000, 20% have a hit.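 Results are percent growth after 48 hours of single-concentration exposure. 100 means growth as in untreated cells, lower positive values show inhibition; negative values down to -100 show cell death.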 Unmarked numbers belong to inactive results. Active and inactive are the calls of the source. How the source made its calls: active means growth percent below 10; inactive means the rest.

test system: OVCAR-8 ovarian; assay: NCI-60 one-dose screen, 48 h (100 = growth as untreated, 0 = no growth, -100 = all killed); settings: 10 µM unless noted

| Compound | growth |
| --- | --- |
| COC(=O)c1c(C)nc(C)c2c1C(=O)C=C(NCc1ccccc1)C2=O | 97.8% |
| COc1ccc2[nH]cc(-c3nonc3-c3c[nH]c4ccc(Br)cc34)c2c1 | 48.7% |
| C=C(C)[C@@H]1CC[C@]2(COC3CCCCO3)CC[C@]3(C)[C@H](CC[C@@H]4[C@@]5(C)C=C(C=O)C(=O)C(C)(C)[C@@H]5CC[C@]43C)[C@@H]12 (stereo not given in full) | -39.2% (active) |
| CCOc1ncc([N+](=O)[O-])c(OCC)n1 | 105% |
| c1ccc(-c2c(-c3ccccc3)[n+](Cc3ccc4ccccc4c3)cn2Cc2ccc3ccccc3c2)cc1 | -87.4% (active) |
| Cn1cc(-c2csc(-c3cn(CCCN4CCOCC4)c4ccc(F)cc34)n2)c2cccnc21 | 47.6% |
| Cc1cn(C)cn1 | 106% |
| COC(=O)c1sccc1-c1cc(O)c(C(=O)Nc2ccccc2)s1 | 101% |
| CCCCCc1ccc(S(=O)(=O)Nc2ccc3nc(N)oc3c2)cc1 | 53.8% |
| COc1ccc2c(O)c(/C=C3\N=Nc4ncccc43)oc2c1C[C@@H]1CCNC[C@H]1F | -20.5% (active) |
| CCN(CC)CCCC(Cc1ccccc1)Nc1c2ccc(Cl)cc2nc2ccc(OC)cc12 (stereo not given) | 36.4% |
| CNCC[C@H](Oc1cccc2ccccc12)c1cccs1 | 82.1% |
| CCOC(=O)c1cnn(CC(C)O)c1NC(=O)NCc1cccc(F)c1 (stereo not given) | 106% |
| N#Cc1ccc(/C=C/c2cn(-c3ccccc3)nc2-c2cccc([N+](=O)[O-])c2)cc1 | 44.1% |
| O=C(/C=C/c1ccco1)Nc1ncc(Cc2cc(Cl)ccc2Cl)s1 | 14.1% |
| CCOC(=O)c1nnn(Cc2cc(=O)oc3ccc(O)cc23)c1C | 107% |
| CC1(C)CC[C@]23CC[C@]4(C)[C@H](CC[C@@H]5[C@@]6(C)C/C(=C/O)C(=O)C(C)(C)[C@@H]6CC[C@]54C)[C@H]2[C@H]1OC3 | 104% |
| COC(=O)c1nc(-c2ccccc2)oc1S(=O)(=O)N1CCCC(C)C1 (stereo not given) | 81.9% |
| Cc1ccc2c(/C=C/C(=O)c3cc(CN4CCOCC4)c(O)c4nc(C)ccc34)cc(CN3CCOCC3)c(O)c2n1 | 11.1% |
| CCN1C(=O)N(CC)C2C1NN=c1s/c(=C\c3ccc(OC)cc3)c(=O)n12 (stereo not given) | -2.81% (active) |

| Compound | growth |
| --- | --- |
| COc1ccc(C/C(C)=C(\c2ccc(Cl)cc2)c2ccc(OCCN3CCCC3)cc2)cc1 | 91.1% |
| CCN(CC)CCOc1ccc(Nc2ncc3cc(-c4c(Cl)cccc4Cl)c(=O)n(CCOC)c3n2)cc1 | 9.23% (active) |
| O=C(O)c1cn(C2CC2)c2cc(N3CCN(C(=O)N4CCOCC4)CC3)c(F)cc2c1=O | 104% |
| Clc1ccc(-c2nc(C(Cl)Cl)nc3cc(-c4ccccc4)nn23)cc1 | 29.8% |
| c1cc(OCCN2CCCCCC2)ccc1CNc1ccc2nc(CCC3CCCCC3)[nH]c2c1 | 65.6% |
| CN(C)CCCC1(c2ccc(F)cc2)OCc2cc(-c3csc4ccccc34)ccc21 (stereo not given) | -23.2% (active) |
| C(=C(\C1=NCCN1)n1ccc2ccccc21)/c1ccccc1 | 97% |
| COc1ccc(C/C(C)=C(\c2ccc(Cl)cc2)c2ccc(OCCCN(C)C)cc2)cc1 | 86.2% |
| Cc1ccc(S(=O)(=O)c2nc(-c3ccccc3)oc2SCC(N)=O)cc1 | 111% |
| CCCCn1c(NC(C)=O)c(S(=O)(=O)c2ccccc2)c2nc3ccccc3nc21 | 98.9% |
| Cc1ccc(Cc2cnc(NC(=O)/C=C/c3ccc(C)o3)s2)cc1 | 62% |
| CCN(CC)CCOc1ccc(C(=O)/C=C\c2ccc(Cl)cc2Cl)cc1 | 53.3% |
| O=C(/C=C/C12c3ccccc3C(c3ccccc31)C1C(=O)NC(=O)C12)c1ccco1 (stereo not given) | 5.8% (active) |
| CCOC(=O)C1=C(CC(O)c2ccc(OC)cc2OC)NC(=O)NC1c1ccccc1 (stereo not given) | 109% |
| COc1ccc2c(c1)CC[C@@H]1[C@@H]2CC[C@]2(C)c3c(cc(C#N)c4c3sc3ccccc34)C[C@@H]12 | 101% |
| COc1ccc(-c2cn(Cc3cc4ccccc4s3)nn2)cc1OCCN1CCCCC1 | 83.2% |
| Cc1ncc(C(=O)Nc2ccc(CN3CCN(C)CC3)c(C(F)(F)F)c2)cc1C#Cc1cnc(N)c2ccc(C#N)cc12 | 3.22% (active) |
| Cc1sc2nc(NCCN)[nH]c(=O)c2c1C | 101% |
| C#CCOc1cccc(Nc2ncnc3cc(NC(=O)CCl)ccc23)c1 | -30.2% (active) |
| COc1cc(-c2ccc(-c3ccc(C(=N)N)cc3)s2)cc(OC)c1OC | 70.7% |

test system: OVCAR-5 ovarian; assay: as above; settings: 10 µM unless noted

| Compound | growth |
| --- | --- |
| COC(=O)c1c(C)nc(C)c2c1C(=O)C=C(NCc1ccccc1)C2=O | 81.7% |
| COc1ccc2[nH]cc(-c3nonc3-c3c[nH]c4ccc(Br)cc34)c2c1 | 47.7% |
| C=C(C)[C@@H]1CC[C@]2(COC3CCCCO3)CC[C@]3(C)[C@H](CC[C@@H]4[C@@]5(C)C=C(C=O)C(=O)C(C)(C)[C@@H]5CC[C@]43C)[C@@H]12 (stereo not given in full) | -19% (active) |
| CCOc1ncc([N+](=O)[O-])c(OCC)n1 | 101% |
| c1ccc(-c2c(-c3ccccc3)[n+](Cc3ccc4ccccc4c3)cn2Cc2ccc3ccccc3c2)cc1 | -29.1% (active) |
| Cn1cc(-c2csc(-c3cn(CCCN4CCOCC4)c4ccc(F)cc34)n2)c2cccnc21 | 73% |
| Cc1cn(C)cn1 | 102% |
| COC(=O)c1sccc1-c1cc(O)c(C(=O)Nc2ccccc2)s1 | 117% |
| CCCCCc1ccc(S(=O)(=O)Nc2ccc3nc(N)oc3c2)cc1 | 99.5% |
| COc1ccc2c(O)c(/C=C3\N=Nc4ncccc43)oc2c1C[C@@H]1CCNC[C@H]1F | 17% |
| CCN(CC)CCCC(Cc1ccccc1)Nc1c2ccc(Cl)cc2nc2ccc(OC)cc12 (stereo not given) | 71.1% |
| CNCC[C@H](Oc1cccc2ccccc12)c1cccs1 | 117% |
| CCOC(=O)c1cnn(CC(C)O)c1NC(=O)NCc1cccc(F)c1 (stereo not given) | 107% |
| N#Cc1ccc(/C=C/c2cn(-c3ccccc3)nc2-c2cccc([N+](=O)[O-])c2)cc1 | 64.2% |
| O=C(/C=C/c1ccco1)Nc1ncc(Cc2cc(Cl)ccc2Cl)s1 | 34% |
| CCOC(=O)c1nnn(Cc2cc(=O)oc3ccc(O)cc23)c1C | 101% |
| CC1(C)CC[C@]23CC[C@]4(C)[C@H](CC[C@@H]5[C@@]6(C)C/C(=C/O)C(=O)C(C)(C)[C@@H]6CC[C@]54C)[C@H]2[C@H]1OC3 | 107% |
| COC(=O)c1nc(-c2ccccc2)oc1S(=O)(=O)N1CCCC(C)C1 (stereo not given) | 87.4% |
| Cc1ccc2c(/C=C/C(=O)c3cc(CN4CCOCC4)c(O)c4nc(C)ccc34)cc(CN3CCOCC3)c(O)c2n1 | 0.618% (active) |
| CCN1C(=O)N(CC)C2C1NN=c1s/c(=C\c3ccc(OC)cc3)c(=O)n12 (stereo not given) | 29.4% |

| Compound | growth |
| --- | --- |
| COc1ccc(C/C(C)=C(\c2ccc(Cl)cc2)c2ccc(OCCN3CCCC3)cc2)cc1 | 68.9% |
| CCN(CC)CCOc1ccc(Nc2ncc3cc(-c4c(Cl)cccc4Cl)c(=O)n(CCOC)c3n2)cc1 | 2.15% (active) |
| O=C(O)c1cn(C2CC2)c2cc(N3CCN(C(=O)N4CCOCC4)CC3)c(F)cc2c1=O | 104% |
| Clc1ccc(-c2nc(C(Cl)Cl)nc3cc(-c4ccccc4)nn23)cc1 | 17% |
| c1cc(OCCN2CCCCCC2)ccc1CNc1ccc2nc(CCC3CCCCC3)[nH]c2c1 | 79.5% |
| CN(C)CCCC1(c2ccc(F)cc2)OCc2cc(-c3csc4ccccc34)ccc21 (stereo not given) | 37% |
| C(=C(\C1=NCCN1)n1ccc2ccccc21)/c1ccccc1 | 92.6% |
| COc1ccc(C/C(C)=C(\c2ccc(Cl)cc2)c2ccc(OCCCN(C)C)cc2)cc1 | 70.8% |
| Cc1ccc(S(=O)(=O)c2nc(-c3ccccc3)oc2SCC(N)=O)cc1 | 86.9% |
| CCCCn1c(NC(C)=O)c(S(=O)(=O)c2ccccc2)c2nc3ccccc3nc21 | 93.2% |
| Cc1ccc(Cc2cnc(NC(=O)/C=C/c3ccc(C)o3)s2)cc1 | 60.3% |
| CCN(CC)CCOc1ccc(C(=O)/C=C\c2ccc(Cl)cc2Cl)cc1 | 68% |
| O=C(/C=C/C12c3ccccc3C(c3ccccc31)C1C(=O)NC(=O)C12)c1ccco1 (stereo not given) | 44.3% |
| CCOC(=O)C1=C(CC(O)c2ccc(OC)cc2OC)NC(=O)NC1c1ccccc1 (stereo not given) | 88.7% |
| COc1ccc2c(c1)CC[C@@H]1[C@@H]2CC[C@]2(C)c3c(cc(C#N)c4c3sc3ccccc34)C[C@@H]12 | 80.6% |
| COc1ccc(-c2cn(Cc3cc4ccccc4s3)nn2)cc1OCCN1CCCCC1 | 80.5% |
| Cc1ncc(C(=O)Nc2ccc(CN3CCN(C)CC3)c(C(F)(F)F)c2)cc1C#Cc1cnc(N)c2ccc(C#N)cc12 | -24.7% (active) |
| Cc1sc2nc(NCCN)[nH]c(=O)c2c1C | 89.5% |
| C#CCOc1cccc(Nc2ncnc3cc(NC(=O)CCl)ccc23)c1 | -73% (active) |
| COc1cc(-c2ccc(-c3ccc(C(=N)N)cc3)s2)cc(OC)c1OC | 83% |
